Measured values taken from PubChem BioAssay (NCATS).
Records with an inconclusive call do not appear. Where a call stands in place of a potency, no number is given. Activity calls are given as the source filed them. Calls come from the whole dose curve; as a rule, active = well fitted curve in the direction sought with a large enough effect; inconclusive = small, poorly fitted or top-dose-only effect, or another doubt; inactive = no such curve, though single readings can be large; an effect the other way counts as inactive or inconclusive.

Columns and labels:
[1] = Quantitative High-Throughput drug screen in 47 multiple myeloma cell lines against the NCATS MIPE library collection: KHM11_PLB cell viability assay (AID 1918962); note: nearly all actives have a fitted effect of over 35% in size
In short: (§1)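 Relative luminescence from CellTiter-Glo served as the viability signal, referenced to DMSO-treated (100%) and cell-free medium (0%) controls. Treatment lasted 48 hours at 37C with 500 cells per well.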

[2] = Quantitative High-Throughput drug screen in 47 multiple myeloma cell lines against the NCATS MIPE library collection: JIM3_ECACC cell viability assay (AID 1918963; note: nearly all actives have a fitted effect of over 35% in size)
In short: as §1

[3] = Quantitative High-Throughput drug screen in 47 multiple myeloma cell lines against the NCATS MIPE library collection: INA6_PLB cell viability assay (AID 1918965; note: nearly all actives have a fitted effect of over 55% in size)
In short: as §1

[4] = Quantitative High-Throughput drug screen in 47 multiple myeloma cell lines against the NCATS MIPE library collection: JJN3_DSMZ cell viability assay (AID 1918966; note: nearly all actives have a fitted effect of over 50% in size)
In short: (§2)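 We plated 500 myeloma cells per well, pinned in MIPE 4.0 compounds, and incubated for 48 hours at 37C. ATP was then quantified with CellTiter-Glo, with DMSO and media-only wells defining 100% and 0%.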

[5] = Quantitative High-Throughput drug screen in 47 multiple myeloma cell lines against the NCATS MIPE library collection: KMS12BM_JCRB cell viability assay (AID 1918971); note: nearly all actives have a fitted effect of over 35% in size
In short: (§3)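 Inhibition of cell viability is measured here. Each line was plated at 500 cells per well, treated with MIPE 4.0 drugs, kept 48 hours at 37C, then assayed for ATP content by CellTiter-Glo luminescence.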

[6] = Quantitative High-Throughput drug screen in 47 multiple myeloma cell lines against the NCATS MIPE library collection: KMS26_JCRB cell viability assay (AID 1918975); note: nearly all actives have a fitted effect of over 45% in size
In short: as §3

[7] = Quantitative High-Throughput drug screen in 47 multiple myeloma cell lines against the NCATS MIPE library collection: MOLP8_DSMZ cell viability assay (AID 1918977); note: nearly all actives have a fitted effect of over 45% in size
In short: (§4)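 Readout: median RLU from CellTiter-Glo after 5 min at room temperature. Preceding step was 48 h drug treatment of 500 cells/well at 37 °C, 5% CO2, with DMSO-only and media-only control wells.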

[8] = Quantitative High-Throughput drug screen in 47 multiple myeloma cell lines against the NCATS MIPE library collection: NCIH929_DSMZ cell viability assay (AID 1918978); note: nearly all actives have a fitted effect of over 35% in size
In short: as §4

[9] = Quantitative High-Throughput drug screen in 47 multiple myeloma cell lines against the NCATS MIPE library collection: MM1S_ATCC cell viability assay (AID 1918980); note: nearly all actives have a fitted effect of over 45% in size
In short: as §4

[10] = Quantitative High-Throughput drug screen in 47 multiple myeloma cell lines against the NCATS MIPE library collection: H1112_PLB cell viability assay (AID 1918967; note: nearly all actives have a fitted effect of over 30% in size)
In short: as §2

[11] = Quantitative High-Throughput drug screen in 47 multiple myeloma cell lines against the NCATS MIPE library collection: KMS12PE_JCRB cell viability assay (AID 1918972); note: nearly all actives have a fitted effect of over 30% in size
In short: as §1

[12] = Quantitative High-Throughput drug screen in 47 multiple myeloma cell lines against the NCATS MIPE library collection: KMS21BM_JCRB cell viability assay (AID 1918974); conditions: ATP luminescence, 48 h; viability: at 45.8 µM (top of the series)
In short: as §2

[13] = Quantitative High-Throughput drug screen in 47 multiple myeloma cell lines against the NCATS MIPE library collection: MMM1_PLB cell viability assay (AID 1918976); note: nearly all actives have a fitted effect of over 35% in size
In short: as §4

[14] = Quantitative High-Throughput drug screen in 47 multiple myeloma cell lines against the NCATS MIPE library collection: JIM1_ECACC cell viability assay (AID 1918964)
In short: as §2

[15] = Quantitative High-Throughput drug screen in 47 multiple myeloma cell lines against the NCATS MIPE library collection: Karpas25_ECACC cell viability assay (AID 1918968; note: nearly all actives have a fitted effect of over 35% in size)
In short: as §2

[16] = Quantitative High-Throughput drug screen in 47 multiple myeloma cell lines against the NCATS MIPE library collection: KMS27_JCRB cell viability assay (AID 1918970); note: nearly all actives have a fitted effect of over 30% in size
In short: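 CellTiter-Glo luminescence after 48 h drug exposure at 37 °C; 500 cells/well, 1536-well format, pin-tool compound addition; DMSO = 100%, media-only = 0% viability.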

[17] = Quantitative High-Throughput drug screen in 47 multiple myeloma cell lines against the NCATS MIPE library collection: KMS20_JCRB cell viability assay (AID 1918973); note: nearly all actives have a fitted effect of over 45% in size
In short: as §2

[18] = Quantitative High-Throughput drug screen in 47 multiple myeloma cell lines against the NCATS MIPE library collection: OCIMY1_PLB cell viability assay (AID 1918979); note: nearly all actives have a fitted effect of over 35% in size
In short: as §4

[19] = Quantitative High-Throughput drug screen in 47 multiple myeloma cell lines against the NCATS MIPE library collection: LP1_DSMZ cell viability assay (AID 1918982); note: nearly all actives have a fitted effect of over 35% in size
In short: as §4

[20] = Quantitative High-Throughput drug screen in 47 multiple myeloma cell lines against the NCATS MIPE library collection: MM1R_ATCC cell viability assay (AID 1918981); note: nearly all actives have a fitted effect of over 35% in size
In short: as §4
Potency is the fitted concentration of half-maximal effect.

SMILES: CO[C@@]12[C@H](COC(N)=O)C3=C(C(=O)C(C)=C(N)C3=O)N1C[C@@H]1N[C@@H]12
- Potency [1]: 33.2 µM (active)
- Potency [2]: 26.4 µM (active)
- Potency [3]: 20.9 µM (active)
- Potency [4]: 26.4 µM (active)
- Potency [5]: 23.5 µM (active)
- Potency [6]: 23.5 µM (active)
- Potency [7]: 23.5 µM (active)
- Potency [8]: 26.4 µM (active)
- Potency [9]: 0.264 µM (active)

SMILES: O[C@@H](CNC[C@H](O)[C@H]1CCc2cc(F)ccc2O1)[C@@H]1CCc2cc(F)ccc2O1
- Potency [1]: 26.4 µM (active)
- Potency [2]: 23.5 µM (active)
- Potency [3]: 20.9 µM (active)
- Potency [10]: 29.6 µM (active)
- Potency [5]: 23.5 µM (active)
- Potency [11]: 14.8 µM (active)
- Potency [12]: 23.5 µM (active)
- Potency [6]: 26.4 µM (active)
- Potency [13]: 23.5 µM (active)
- Potency [8]: 23.5 µM (active)
- Potency [9]: 20.9 µM (active)

SMILES: Nc1nc(F)nc2c1ncn2[C@@H]1O[C@H](CO)[C@@H](O)[C@@H]1O
- Potency [2]: 0.662 µM (active)
- Potency [14]: 0.0935 µM (active)
- Potency [3]: 0.166 µM (active)
- Potency [4]: 0.235 µM (active)
- Potency [10]: 0.526 µM (active)
- Potency [15]: 0.296 µM (active)
- Potency [16]: 0.662 µM (active)
- Potency [5]: 0.209 µM (active)
- Potency [17]: 0.264 µM (active)
- Potency [12]: 0.059 µM (active)
- Potency [6]: 0.235 µM (active)
- Potency [7]: 0.166 µM (active)
- Potency [8]: 0.209 µM (active)
- Potency [18]: 0.469 µM (active)
- Potency [9]: 0.209 µM (active)
- Potency [19]: 0.59 µM (active)

SMILES: CN(C)CCc1c[nH]c2ccc(CS(=O)(=O)N3CCCC3)cc12
- Potency [1]: 16.6 µM (active)
- Potency [2]: inactive
- Potency [14]: inactive
- Potency [3]: 0.0074 µM (active)
- Potency [4]: inactive
- Potency [16]: 23.5 µM (active)
- Potency [5]: inactive
- Potency [6]: inactive
- Potency [8]: inactive
- Potency [18]: inactive
- Potency [19]: inactive

SMILES: COc1ccccc1OCC(O)COC(N)=O (centres undefined)
- Potency [1]: inactive
- Potency [2]: inactive
- Potency [14]: inactive
- Potency [3]: inactive
- Potency [10]: inactive
- Potency [15]: inactive
- Potency [16]: inactive
- Potency [5]: inactive
- Potency [6]: inactive
- Potency [7]: inactive
- Potency [8]: inactive
- Potency [19]: inactive

SMILES: O=NN(CCCl)C(=O)NC1CCCCC1
- Potency [1]: inactive
- Potency [2]: inactive
- Potency [14]: inactive
- Potency [10]: inactive
- Potency [16]: inactive
- Potency [5]: inactive
- Potency [6]: inactive
- Potency [7]: inactive
- Potency [8]: inactive
- Potency [18]: inactive
- Potency [9]: inactive
- Potency [20]: inactive
- Potency [19]: inactive

SMILES: NCCCC(O)(P(=O)(O)O)P(=O)(O)O
- Potency [1]: inactive
- Potency [2]: inactive
- Potency [16]: inactive
- Potency [11]: inactive
- Potency [17]: inactive
- Potency [6]: inactive
- Potency [13]: inactive
- Potency [7]: inactive
- Potency [8]: inactive
- Potency [18]: inactive
- Potency [9]: 11.8 µM (active)
- Potency [20]: inactive
- Potency [19]: inactive

SMILES: CC1CC2C3CCC4=CC(=O)C=C[C@]4(C)[C@@]3(F)[C@@H](O)C[C@]2(C)[C@@]1(O)C(=O)CO (some centres undefined)
- Potency [1]: 0.833 µM (active)
- Potency [2]: inactive
- Potency [14]: 0.0023 µM (active)
- Potency [10]: inactive
- Potency [16]: inactive
- Potency [11]: inactive
- Potency [13]: 0.0264 µM (active)
- Potency [7]: 0.935 µM (active)
- Potency [8]: 0.0526 µM (active)
- Potency [9]: 0.59 µM (active)
- Potency [20]: inactive

SMILES: CCN1CCCC1CNC(=O)c1cc(S(N)(=O)=O)ccc1OC (centres undefined)
- Potency [1]: inactive
- Potency [14]: inactive
- Potency [11]: inactive
- Potency [6]: inactive
- Potency [13]: inactive
- Potency [8]: inactive
- Potency [18]: inactive
- Potency [20]: inactive
- Potency [19]: inactive

SMILES: Nc1nc(N)nc(-c2cc(Cl)ccc2Cl)n1
- Potency [1]: inactive
- Potency [2]: inactive
- Potency [4]: inactive
- Potency [16]: inactive
- Potency [5]: inactive
- Potency [7]: inactive
- Potency [8]: inactive
- Potency [18]: inactive
- Potency [19]: inactive

SMILES: Cc1cccc(Nc2ccncc2S(=O)(=O)NC(=O)NC(C)C)c1
- Potency [1]: inactive
- Potency [2]: inactive
- Potency [14]: inactive
- Potency [4]: 20.9 µM (active)
- Potency [10]: inactive
- Potency [15]: inactive
- Potency [16]: inactive
- Potency [5]: 16.6 µM (active)
- Potency [11]: inactive
- Potency [13]: 20.9 µM (active)
- Potency [8]: inactive
- Potency [18]: inactive
- Potency [9]: inactive
- Potency [19]: inactive

SMILES: O=P(O)(O)C(O)(Cc1cccnc1)P(=O)(O)O
- Potency [1]: inactive
- Potency [2]: inactive
- Potency [10]: inactive
- Potency [16]: inactive
- Potency [6]: 0.0017 µM (active)
- Potency [8]: inactive
- Potency [18]: inactive
- Potency [9]: inactive
- Potency [19]: inactive

SMILES: NNC(=O)c1ccncc1
- Potency [1]: inactive
- Potency [2]: inactive
- Potency [14]: inactive
- Potency [3]: inactive
- Potency [10]: inactive
- Potency [16]: inactive
- Potency [5]: inactive
- Potency [11]: inactive
- Potency [17]: inactive
- Potency [6]: inactive
- Potency [7]: inactive
- Potency [8]: inactive
- Potency [18]: inactive
- Potency [20]: inactive
- Potency [19]: inactive

SMILES: N[C@@H](C(=O)N[C@@H]1C(=O)N2C(C(=O)O)=C(Cl)CS[C@H]12)c1ccccc1
- Potency [1]: inactive
- Potency [2]: inactive
- Potency [14]: inactive
- Potency [3]: inactive
- Potency [4]: inactive
- Potency [10]: inactive
- Potency [16]: inactive
- Potency [11]: inactive
- Potency [17]: inactive
- Potency [6]: inactive
- Potency [7]: inactive
- Potency [8]: inactive
- Potency [9]: inactive
- Potency [19]: inactive

SMILES: CCC(=O)O[C@]1(C(=O)CCl)[C@@H](C)C[C@H]2[C@@H]3CCC4=CC(=O)C=C[C@]4(C)[C@@]3(F)[C@@H](O)C[C@@]21C
- Potency [1]: inactive
- Potency [2]: inactive
- Potency [10]: inactive
- Potency [5]: 14.8 µM (active)
- Potency [12]: inactive
- Potency [6]: inactive
- Potency [7]: inactive
- Potency [8]: inactive
- Potency [18]: inactive
- Potency [20]: inactive

SMILES: C1CCC(C(CC2CCCCN2)C2CCCCC2)CC1 (centres undefined)
- Potency [2]: 18.7 µM (active)
- Potency [14]: 20.9 µM (active)
- Potency [3]: 9.35 µM (active)
- Potency [4]: 20.9 µM (active)
- Potency [10]: 23.5 µM (active)
- Potency [15]: 8.33 µM (active)
- Potency [16]: 10.5 µM (active)
- Potency [5]: 9.35 µM (active)
- Potency [11]: 8.33 µM (active)
- Potency [17]: 6.62 µM (active)
- Potency [12]: 11.8 µM (active)
- Potency [6]: 16.6 µM (active)
- Potency [7]: 16.6 µM (active)
- Potency [8]: 20.9 µM (active)
- Potency [18]: 29.6 µM (active)
- Potency [9]: 6.62 µM (active)
- Potency [20]: 9.35 µM (active)
- Potency [19]: 14.8 µM (active)
